Values joined by “and” are separate entries in the source; they are usually repeats but may differ in a detail not shown here. Equal values may be shown once. Records with an inconclusive call do not appear. Entries that show only a call come without a potency. Active and inactive are the calls of the source. Calls follow the shape of the dose curve; as a rule, active = well fitted cell-killing curve with a large enough effect; inconclusive = small, poorly fitted or top-dose-only effect, or effect the other way; inactive = no such curve, though single readings can be large or run the other way.
Potency is read from the fitted curve at half-maximal effect.

The nature of the experiment: Viability qHTS for spleen associated tyrosine kinase inhibitor (SYKi) drug resistant MV4-11 cells (AID 1963824). Also: nearly all actives have a fitted effect of over 35% in size. The settings on record: SYKi-resistant MV4-11 viability, CellTiter-Glo, 72 h; series mostly up to 45 µM. Put shortly: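 SYK-inhibitor-resistant MV4-11 AML cells were seeded at 500 per well onto compound and cultured 72 hours (37 °C, 5% CO2). CellTiter-Glo was then added, and after 10 min at room temperature, luminescence gave viability.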
Background: qHTS replaces the single test concentration by a dilution series.
`Cc1nnsc1C(=O)Nc1ccc(-n2nc(C(F)(F)F)cc2C(F)(F)F)cc1`: the Potency was 16.4 µM (active). In the case of `COc1cc(/C=C/C(=O)O[C@H]2C[C@@H]3C(C(=O)O)=CO[C@@H](O[C@@H]4O[C@H](CO)[C@@H](O)[C@H](O)[C@H]4O)[C@@H]3[C@H]2C)ccc1O` it was “inactive”.

On to `COc1cc(/C=C/C(=O)O[C@H]2[C@H](O)[C@@H](CO)O[C@@]2(CO)O[C@H]2O[C@H](CO)[C@@H](O)[C@H](O)[C@H]2O)ccc1O`, for which the Potency result was “inactive”.

Turning to `CC1=CC(=O)CC(C)(C)C1CCC(C)O[C@@H]1O[C@H](CO[C@@H]2OC[C@@H](O)[C@H](O)[C@H]2O)[C@@H](O)[C@H](O)[C@H]1O` (some centres undefined), the Potency result was “inactive”. In the case of `CC1COC(Nc2ccc3ncnc(Nc4ccc(OCc5nccs5)c(Cl)c4)c3c2)=N1` (centres undefined) it was 9.2 µM (active); in that of `C=C1C(O)CC2C(C(=O)O)=COC(OC3OC(CO)C(O)C(O)C3OC(=O)/C=C\c3ccc(O)cc3)C12` (centres undefined), “inactive”; in that of `COc1cc(Nc2nc3c(s2)CCCC3c2ccc(F)cc2)ccc1-n1cnc(C)c1` (centres undefined), 4.61 µM (active). As to `C=CC(C)(O)CC/C=C(\C)C(=O)O[C@@H]1[C@@H](O)[C@H](OC(C)(C=C)CC/C=C(\C)C(=O)O)O[C@H](CO)[C@H]1OC(=O)/C(C)=C/CCC(C)(O)C=C` (some centres undefined), the Potency entry is “inactive”. In the case of `N#C[C@@H]1C[C@H](F)CN1C(=O)CNC1[C@H]2CN(C(=O)c3ccc(F)cc3)C[C@@H]12` (some centres undefined) it was “inactive”; in that of `Cc1ccc(NC(=O)c2ccc(CN3CCNCC3)cc2)cc1Nc1nccc(-c2cccnc2)n1`, 9.2 µM (active) and 16.6 µM (active); in that of `C=Cc1ccc(O[C@@H]2O[C@H](CO[C@@H]3O[C@@H](C)[C@H](O)[C@@H](O)[C@H]3O)[C@@H](O)[C@H](O)[C@H]2O)cc1`, “inactive”. `C/C=C(/C)C(=O)O[C@H]1C=C(CO)C(=O)[C@H](OC(=O)/C(C)=C/CO)[C@H]1C(C)C`: the Potency was 1.61 µM (active). The same measure for `COc1cc(C(=O)OC(COCCC(C)C)CN2CCOCC2)cc(OC)c1OC` (centres undefined): “inactive”. In the case of `CC1CCC/C=C/C(=O)c2c(O)cc(O)cc2CC(=O)O1` (centres undefined) it was 2.06 µM (active); in that of `CC(C)(O)CC(CO)NC(=O)CC(O)CC(=O)Cc1ccccc1` (centres undefined), “inactive”; in that of `CCC(C)CNCC(=O)N1CCc2sccc2C1COc1cccc(C)c1` (centres undefined), 9.2 µM (active). In the case of `CC(=O)OC[C@@]12C(=O)C[C@@H](C)[C@]3(C[C@@H](c4ccoc4)O[C@H]3OC(C)=O)[C@H]1CCC[C@]21CO1` it was “inactive”; in that of `C/C=C(\C)[C@@H]1C(C)=C[C@@H]2[C@H]([C@@H]1/C=C/C=C/C(=O)O)[C@@H](C)CC[C@@H]2O`, 3.6 µM (active); in that of `NC1CCCCN(c2c(F)cc3c(=O)c(C(=O)O)cn(C4CC4)c3c2Cl)C1` (centres undefined), “inactive”. With `C[C@]1(O)CC[C@@H]2C(C(=O)O)=CO[C@@H](O[C@@H]3O[C@H](CO)[C@@H](O)[C@H](O)[C@H]3O)[C@@H]21`, the Potency result was “inactive”.

For `CC1=C(C(=O)OC2OC(COC3OC(CO)C(O)C(O)C3O)C(O)C(O)C2O)C(C)(C)CCC1` (centres undefined), the Potency entry was “inactive”. The same measure for `C=C1C(=O)OC2C(OC(=O)C=C(C)C)C(C)=C3C(=O)C=C(C)C3C(O)C12` (centres undefined): 1.61 µM (active); for `O=C(O[C@H]1[C@@H]2C=CO[C@@H](O[C@@H]3O[C@H](CO)[C@@H](O)[C@H](O)[C@H]3O)[C@@H]2[C@@]2(CO)O[C@@H]12)c1ccc(O)c(O)c1`: “inactive”; for `COc1cc(/C=C/C(=O)OC2CC(OC(C)=O)C(OC(C)=O)C3C2CCC2C(=O)OC(c4ccoc4)CC23C)ccc1O[C@@H]1O[C@H](CO)[C@@H](O)[C@H](O)[C@H]1O` (some centres undefined): “inactive”.

As to `CCc1ccc2nc(Nc3cc(Cc4ccccc4)nc(NC4CCC(O)CC4)n3)sc2c1` (centres undefined), the Potency is 6.61 µM (active). Consider `C/C=C1/[C@H](O[C@@H]2O[C@H](CO)[C@@H](O)[C@H](O)[C@H]2O)OC=C(C(=O)OC)[C@H]1CC(=O)OCCc1ccc(O)c(O)c1`, for which the Potency result was “inactive”.

For the compound `CC(=O)OC1C(O)CC2(C)C(CCC3(C)C2CC=C2C4C5(CCC(CO[C@@H]6O[C@H](CO)[C@@H](O)[C@H](O)[C@H]6O)(OC5=O)C4(C)O)C(O)CC23C)C1(C)C` (some centres undefined), the Potency result was “inactive”. The same measure for `CC1(C)CC[C@]2(C(=O)O[C@@H]3O[C@H](CO)[C@@H](O)[C@H](O)[C@H]3O)CC[C@]3(C)C(=CCC4[C@@]5(C)C[C@@H](O)[C@H](O)[C@@](C)(CO)C5CC[C@]43C)C2C1` (some centres undefined): “inactive”; for `C=C1CC2C3(C)C=CC(=O)OC(C)(C)C3CC(OC(C)=O)C2(C)C2C(=O)OC(C)C(=O)C12C` (centres undefined): “inactive”.
